What all share (experiment): NCI-60 one-dose screen, 48 h (100 = growth as untreated, 0 = no growth, -100 = all killed)
In assay [1] the test system is TK-10 renal.
For assay [2], the system named is SK-MEL-2 melanoma. The following applies: 10 µM.
Assay [3] deals with EKVX NSCLC. The following applies: 10 µM.
Assay [4] concerns SN12C renal. The settings on record: 10 µM.
The test system of assay [5] is UO-31 renal. The following applies: 10 µM.
Assay [6] concerns ACHN renal. The settings on record: 10 µM.
Assay [7] relates to CAKI-1 renal. The following applies: 10 µM. How it is done: Growth inhibition of the CAKI-1 human tumor cell line is measured as a screen for anti-cancer activity. Cells are grown in 96 well plates and exposed to the test compound for 48 hours. Compounds are tested at a single concentration, which is 10^-5 M for most compounds. The reported endpoint is percent growth (GI% or GIPRCNT), where numbers from 0 - 100% represent growth inhibition, and numbers from -100% - 0 represent cell death. For example, a value of 40 represents 60% growth inhibition. A value of 0 means no net growth occurred over the course of the experiment. A value of -40 indicates 40% of cells at the beginning of the experiment died by the end of the experiment. A value of -100 means all cells are dead at the end of the experiment.
NCI-60 Human Tumor Cell Lines Screen was performed using the standard one-dose NCI protocol, which is described in more detail at https://dtp.cancer.gov/discovery_development/nci-60/default.htm.
Compounds with GIPRCNT values below 10 were considered active. Activity score was based on GIPRCNT using the following formula: […]
Score is 0 for GIPRCNT values of 100 or above, 50 for GIPRCNT values of 0, and 100 for GIPRCNT values of -100.

In assay [8] the test system is A498 renal. The following applies: 10 µM.
Assay [9] has as its system CCRF-CEM leukemia. The settings on record: 10 µM.
Assay [10] has as its system MOLT-4 leukemia. The settings on record: 10 µM.

“And” between values parts separate entries of the source, which are not always exact repeats. Equal entries are not always repeated. The panel holds about 83,000 compounds, 20% with a hit somewhere; the sample as a whole holds those more often.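 How to read the values: 0–100, growth inhibition (40 = 60% inhibited); 0, no net growth; -100 to 0, cell death (-40 = 40% of starting cells died; -100 = all dead).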 A structure can be active in one record and inactive in another. The source made the active and inactive calls.

Consider `COc1cc([C@@H]2c3cc4c(cc3[C@@H](Nc3ccc(NC(=O)c5cc([N+](=O)[O-])cn5C)cc3)[C@H]3COC(=O)[C@H]23)OCO4)cc(OC)c1O`, for which the growth in assay [1] (100 µM) is -28.8% (active).

`COc1ccc(C(=O)C(CN(C)C)CN(C)C)cc1`: the growth in assay [2] was 149% (inactive); in assay [3], -17% (active); in [4] it was 98.9% (inactive); in assay [5], 17% (inactive); in [1] (10 µM) it was 15.7% (inactive); in assay [6] it was -85.5% (active). Also, the growth in [7] was -84.8% (active); in assay [8] it was 99% (inactive); in assay [9], 36.3% (inactive); in assay [10], -32% (active).

Consider `Cc1cc(N(CCOS(C)(=O)=O)CCOS(C)(=O)=O)ccc1C=Nc1ccc(-c2nc(Cc3ccccc3)sc2C)cc1`, for which the growth in assay [2] is 86.3% (inactive); in [3], 11.1% (inactive); in assay [4], 52.3% (inactive); in assay [5], 22.2% (inactive); in assay [1] (10 µM), 14.2% (inactive); in assay [6] it was -23.2% (active). Besides, the growth in [7] is -32% (active); in [8], -48.7% (active); in assay [9], 23.4% (inactive); in [10], 14.2% (inactive).

With `C#CCN(Cc1ccc2nc(N)[nH]c(=O)c2c1)c1ccc(C(=O)NC(CCC(=O)O)C(=O)O)cc1` (stereo unspecified), the growth in assay [2] is 143% (inactive); in assay [3] it was 55.6% (inactive); in assay [4], 48.9% (inactive); in assay [1] (10 µM), 78.5% (inactive); in [6], 30.1% (inactive); in [7] it was 33.2% (inactive). The growth was 110% (inactive) in assay [8], 22.5% (inactive) in [9] and 39.1% (inactive) in [10].

In the case of `C=C1C(=O)OC2CC1C(OC(C)=O)C/C(C)=C/CC/C(C)=C\CCC2(C)O` (stereo unspecified), the growth in assay [2] was 41.5% (inactive); in assay [3], 59.3% (inactive); in assay [4], 40.6% (inactive); in assay [5] it was -39.8% (active); in [1] (10 µM), -11.8% (active); in [1] (100 µM), -98.1% (active). The growth was -5.85% (active) in assay [6]; 16% (inactive) in assay [7]; 87.3% (inactive) in assay [8]; -17.1% (active) in assay [9]; -14.4% (active) in assay [10].

With `CN(C)CCOC1(Cc2ccc(Cl)cc2Cl)CCC(C(C)(C)C)CC1` (stereo unspecified), the growth in [2] is 94.8% (inactive) and 54.6% (inactive); in assay [3], 48.2% (inactive) and 54.6% (inactive); in assay [4] it was 18.8% (inactive) and -12.6% (active); in assay [5], 29.3% (inactive) and 30.2% (inactive); in [1] (10 µM), 60.4% (inactive) and 61.9% (inactive); in assay [6], 48.7% (inactive) and -4.79% (active). In addition, the growth in assay [7] is 36.2% (inactive) and 22.1% (inactive); in assay [8], 63.9% (inactive) and 63.3% (inactive); in [9], 4.16% (active) and -9.84% (active); in [10], -14.2% (active) and -16.7% (active).

Regarding `Cc1ccc(Sc2ccccc2N)cc1`, the growth was 15.9% (inactive) in [2]; 121% (inactive) in assay [3]; 89% (inactive) in [4]; 81.5% (inactive) in assay [5]; 98% (inactive) in assay [1] (10 µM); -20% (active) in [6]. Further, the growth was 62.5% (inactive) in [7], 118% (inactive) in [8], 88.2% (inactive) in assay [9] and 81.2% (inactive) in assay [10].

For the compound `CC1=CC(=C(c2ccc(N)cc2)c2ccc(N)cc2)C=CC1=N`, the growth was -27.7% (active) and 41.7% (inactive) in assay [2]; 15.5% (inactive) and 46.2% (inactive) in assay [3]; 10.3% (inactive) and 6.77% (active) in [4]; 32% (inactive) and 85.8% (inactive) in assay [5]; 38.2% (inactive) and 15.3% (inactive) in [1] (10 µM); 28.9% (inactive) and 58.6% (inactive) in [6]. Further, the growth was 65.5% (inactive) in assay [7]; -7.24% (active) and 57.3% (inactive) in assay [8]; 19.3% (inactive) and 35.8% (inactive) in [9]; 10.4% (inactive) and 51.9% (inactive) in assay [10].

For the compound `O=[N+]([O-])c1cc[n+]([O-])cc1`, the growth in [2] was 110% (inactive); in assay [3] it was 110% (inactive); in assay [4], 92.8% (inactive); in [5], 93.6% (inactive); in assay [1] (10 µM), 110% (inactive); in assay [6], 114% (inactive). The growth in assay [7] is 106% (inactive); in [8], 93.8% (inactive); in assay [9], 121% (inactive); in [10], 69.3% (inactive).

(Values after PubChem BioAssay (NCI).)
